# Compounds with a hit are over-represented: about 3.9% of the library has one in this group of screens.
# ATXN2 expr inh: reduces ATXN2 reporter expression in HEK-293 cells. HEK-293 ATXN2-luciferase reporter, luminescence, 24 h. 360,000 compounds, 0.72% hits. Potency, µM (top dose mostly 57 µM), hits mostly inhibitors. AID 1745845; note: nearly all actives have a fitted effect of over 55% in size
#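 qHTS (up to 57 uM final) was run with 24 h compound exposure of reporter cells at 37 °C. Each well was multiplexed: SteadyGlo luminescence measured ATXN2-luciferase expression after a fluorogenic Gly-Phe-AFC viability readout (25 uM final).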
# HT1080-NT tox: kills 2HG-producing HT-1080-NT fibrosarcoma cells; Potency, µM (highest dose often 46.1 µM), most hits filed as cytotoxic; HT-1080-NT fibrosarcoma viability, CellTiter-Glo ATP luminescence, 48 h; AID 686970; 360,000 compounds, 1.6% hits;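 note: NT is the 2HG producing partner of a matched IDH1 knockdown line; nearly all actives have a fitted effect of over 55% in size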
#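 HT-1080-NT; 750 cells/well; 5% FBS RPMI; 48 h compound, 37 degrees C; CellTiter-Glo luminescence; curve fitting and curve-class assignment.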
# HT1080 IDH1KD tx: toxicity to HT-1080 IDH1 knockdown cells (counter line); 360,000 compounds, 2% hits; HT-1080 IDH1 knockdown viability, ATP luminescence, 48 h; AID 686971; Potency, µM (highest dose often 46.1 µM), most hits filed as cytotoxic
#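 In this qHTS, HT-1080 cells depleted of IDH1 are exposed for 48 h at 37 °C to compound titrations. Toxicity is scored from CellTiter-Glo luminescence, with DMSO as full viability and medium alone as none.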
# TGFb inhibitor: TGF-b pathway inhibition | HepG2 CAGA-GFP TGF-b/SMAD3 reporter, GFP fluorescence, 18 h; TGF-beta stimulated, 500 pg/mL final | Potency, µM (doses to about 46.1 µM), hits mostly inhibitors | 410,000 compounds, 1.2% hits | AID 588855; note: nearly all actives have a fitted effect of over 65% in size
#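 HEPG2 CAGA-GFP cells (1000/well, DMEM with 1% FBS) were pre-incubated 2 h at 37 degrees C, given compound by pin tool, then stimulated with TGF-beta at 500 pg/mL final for 18 h before per-cell GFP fluorescence imaging.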
# HepG2 tox-1: kills HepG2 cells in TGF-b inhibitor counter-screen. Potency, µM (titrated, usually from 46.1 µM), usual class: cytotoxic. HepG2 CAGA-GFP viability, ATP luminescence, 18 h. 410,000 compounds, 0.76% hits. AID 588856
#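 HepG2 CAGA-GFP cells (1000/well, DMEM with 1% FBS) received compound, then TGF-beta at 500 pg/mL final, and were incubated 18 hours at 37 degrees C. Viability was read by CellTiter-Glo luminescence. Media-only wells were set as complete cell-killing and DMSO as no toxicity.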
# S2 tox: reduces viability in counter-screen for ATXN expression inhibitors. 400,000 compounds, 0.49% hits. Potency, µM (series often up to 56.7 µM), usual class: cytotoxic. S2 cells (HEK-293 line with an ATXN2-luciferase reporter) viability, CellTiter-Fluor protease fluorescence, 24 h; note: nearly all actives have a fitted effect of over 40% in size
# TGFb CAGA inh: TGF-b pathway inhibition, cherry-pick retest; shares compounds with TGFb inhibitor; HepG2 CAGA-GFP TGF-b reporter, GFP fluorescence, 18 h; cells stimulated with TGF-beta, 500 pg/mL; Potency, µM (doses to about 46.1 µM), actives largely listed as inhibitors; 1,600 compounds, 63% hits; note: nearly all actives have a fitted effect of over 65% in size
# HepG2 tox-2: toxic to HepG2 cells in TGF-b counterscreen | shares compounds with TGFb inhibitor | HepG2 CAGA-GFP viability, ATP luminescence, 18 h; cells stimulated with TGF-beta, 500 pg/mL | Potency, µM (top dose mostly 46.1 µM), actives largely listed as inhibitors | 1,600 compounds, 27% hits | AID 720535; note: nearly all actives have a fitted effect of over 70% in size
# CCL64 TGFb inh: blocks TGF-b signaling in CCL64 reporter cells | shares compounds with TGFb inhibitor | CCL64 CAGA-GFP reporter, TGF-b stimulated, GFP fluorescence, 18 h | Potency, µM (highest dose often 46.1 µM), usual class: inhibitors | 1,600 compounds, 41% hits | AID 720536; note: nearly all actives have a fitted effect of over 65% in size
# TGFb COP inh: validation of TGF-b inhibitors in HepG2 COP promoter reporter. AID 720537. Potency, µM (series often up to 46.1 µM), actives largely listed as inhibitors. 1,600 compounds, 3% hits. HepG2 COP-GFP TGF-b reporter, GFP fluorescence, 18 h; cells stimulated by added recombinant TGF-beta. shares compounds with TGFb inhibitor; note: nearly all actives have a fitted effect of over 70% in size
# A number is an active result; – = inactive; ? = inconclusive; · = no result shown; [ ] = dose if it differs, or a comment. Calls come from the whole dose curve; as a rule, active = well fitted curve in the direction sought with a large enough effect; inconclusive = small, poorly fitted or top-dose-only effect, or another doubt; inactive = no such curve, though single readings can be large; an effect the other way counts as inactive or inconclusive.
SMILES,ATXN2 expr inh,HT1080-NT tox,HT1080 IDH1KD tx,TGFb inhibitor,HepG2 tox-1,S2 tox,TGFb CAGA inh,HepG2 tox-2,CCL64 TGFb inh,TGFb COP inh
O=C(NC(=S)Nc1ccc([N+](=O)[O-])cc1O)C1CCCCC1,–,?,–,11.2µM,–,–,16.4µM,?,–,–
COc1ccccc1N1CCN(C(=O)c2ccc(-c3ccc(Cl)cc3)o2)CC1,·,7.31µM,5.17µM,8.91µM,–,?,13µM,11.6µM,?,–
C/C(=N\NC(=O)c1ccccc1OCCOc1ccccc1)c1ccccc1F,–,?,?,20µM,–,?,?,?,?,–
Cn1cc(/C=C/c2ccc3ccccc3n2)c2ccccc21,·,·,·,?,–,·,·,·,·,·
Cc1ccc(CNC(=O)C2CCCN(c3ncnc4onc(-c5ccc(F)cc5)c34)C2)cc1 (stereo unspecified),–,·,·,–,–,–,·,·,·,·
Cc1cc(N2CCN(c3ccccc3)CC2)n2cc(-c3ccccc3)nc2n1,–,–,–,?,–,?,?,–,–,–
O=C(Nc1nc2cc3c(cc2s1)OCCO3)c1ccc([N+](=O)[O-])o1,–,?,?,?,–,–,0.82µM,4.1µM,?,–
CCC(=O)Nc1c(S(=O)(=O)c2ccccc2)c2nc3ccccc3nc2n1C(C)c1ccccc1 (stereo unspecified),–,–,–,13µM,–,–,?,–,?,–
Cc1ccccc1S(=O)(=O)N1[C@@H](c2ccccc2)C(C(=O)O)=CC[C@H]1c1ccc(Cl)cc1,–,–,–,?,–,–,·,·,·,·
O=[N+]([O-])c1ccc(S(=O)(=O)c2cccc(C(F)(F)F)c2)nc1,?,10µM,7.3µM,6.3µM,13µM,16µM,3.7µM,7.3µM,2.6µM,16µM
Cc1nn(-c2cccc(Cl)c2)c2nc(C(F)(F)F)[nH]c(=O)c12,?,?,?,11.2µM,–,?,6.51µM,8.2µM,2.91µM,–
COc1ccc(OCc2ccc(-c3nc(C#N)c(NCc4ccccc4)o3)o2)cc1,–,·,·,?,–,–,·,·,·,·
COc1ccc(C(=O)Nc2nc(-c3nnn(-c4cc(OC)ccc4OC)c3C)ns2)cc1,–,·,·,–,–,–,·,·,·,·
COc1ccc2nc(NC(=O)c3ccc([N+](=O)[O-])o3)sc2c1,–,?,18µM,8.9µM,–,?,2.3µM,21µM,12µM,–
O[C@@H]1[C@@H](O)C=C2CCN3Cc4cc5c(cc4[C@H]1C23)OCO5 (stereo partly specified),3.5µM,1.8µM,5.8µM,3.5µM,–,?,0.92µM,?,1.3µM,–
O=C(COc1ccc(Cl)cc1Cl)NCc1ccco1,–,–,–,–,–,–,·,·,·,·
COc1ccccc1CNc1nc(Oc2cccc(F)c2)c2sccc2n1,–,?,?,–,–,–,·,·,·,·
CCOc1ccccc1C1C2=C(COC2=O)Nc2cc3c(cc21)OCO3 (stereo unspecified),–,1.16µM,0.651µM,7.08µM,–,?,3.26µM,–,1.84µM,–
Cc1cc2nc(-c3ccc(F)cc3)c(CC(C)(C)C)n2c(C)c1Br,–,?,?,10µM,–,?,?,?,?,–
CSc1ccccc1C(=O)NCC1Cc2cc(F)cc(-c3cnccn3)c2O1 (stereo unspecified),·,·,·,·,·,–,·,·,·,·
Cc1ccccc1CS(=O)(=O)c1snnc1C,–,–,–,–,–,–,·,·,·,·
CC(=O)n1nc(-c2ccncc2)nc1SCC(=O)Nc1cccc(Cl)c1,–,–,–,4µM,–,–,3.7µM,–,7.3µM,–
Oc1ccccc1/C=N/Nc1nc2ccccc2o1,?,?,?,?,–,?,·,·,·,·
N#C/C(=C\c1ccc(Sc2nc3ccccc3[nH]2)o1)c1ccccc1,?,?,?,10µM,–,–,9.2µM,?,?,–
Cc1cc(C(=O)N2CCN(C/C=C/c3ccccc3)CC2)cs1,–,–,–,15.8µM,–,–,?,–,–,–
SMILES,ATXN2 expr inh,HT1080-NT tox,HT1080 IDH1KD tx,TGFb inhibitor,HepG2 tox-1,S2 tox,TGFb CAGA inh,HepG2 tox-2,CCL64 TGFb inh,TGFb COP inh
COc1cc(NC(=O)N2CCSc3ccccc32)cc(OC)c1OC,·,·,·,–,–,·,·,·,·,·
COc1ccc(S(=O)(=O)N2CCC(C(=O)N3CCc4ccccc4C3)CC2)cc1Cl,–,?,?,?,–,–,?,–,?,–
COc1ccc(C(=O)NCCN(C)C)c2nc3ccccc3cc12,3.36µM,?,20.6µM,7.08µM,–,?,10.3µM,4.61µM,?,–
O=C(CCCCn1c(=O)[nH]c2ccccc2c1=O)N1CCN(c2cccc(C(F)(F)F)c2)CC1,–,–,–,–,–,?,·,·,·,·
COc1ccc(C)cc1NC(=O)C(NS(=O)(=O)c1cccc2nsnc12)c1ccccc1 (stereo unspecified),–,·,·,–,–,–,·,·,·,·
Cc1ccc2c(c1)[C@H]1[C@H](CO2)[C@H](c2ccccc2)[C@]2(C)C(=O)Nc3cc(F)c(F)cc3C(=O)N12,?,?,?,–,–,–,·,·,·,·
CCOC(=O)C1CCCN(C(=O)c2cnn(-c3ncc4c(n3)-c3ccccc3CC4)c2C)C1 (stereo unspecified),·,·,·,·,·,–,·,·,·,·
CC1Sc2ccc(S(=O)(=O)CCC(=O)N3CCN(c4cccc(Cl)c4)CC3)cc2NC1=O (stereo unspecified),?,–,?,16µM,–,–,18µM,?,?,–
CC(=O)c1cn(CC(=O)Nc2c(C)cccc2C)c2ccccc12,–,–,?,?,–,–,?,–,–,–
CCSc1nnc(-c2cnn(-c3ccccc3)c2-n2cccc2)n1C,–,–,–,?,–,–,·,·,·,·
COC(=O)c1ccc(Cn2c(C)c(C(=O)NCc3ccc(Cl)c(Cl)c3)sc2=O)o1,?,?,?,13µM,–,–,23µM,–,–,–
C[C@]12c3[nH]c4ccc(Cl)cc4c3CCN1C(=O)[C@@H](CC(=O)NCC13CC4CC(CC(C4)C1)C3)C[C@@H]2C(=O)N1CCOCC1,?,23µM,?,10µM,–,?,21µM,?,?,–

# Screens as filed in PubChem.
